Screening results (PubChem)
VACV E9 pol inh: vaccinia E9 polymerase processive synthesis inhibitors, primary screen, biochemical, absorbance; Vaccinia virus DNA polymerase (E9) processive complex; in vitro processive DNA synthesis, absorbance read-out; stronger effect = lower value; normalized absorbance, % (concentration not given with the values); 0.94% of 46,000 active; in the data active means normalized absorbance mostly below about 85%, no sharp cut-off; inactive means mostly above about 86%
Starred values were filed as active, the others as inactive. Many of the other results were omitted from the sample, so hits are more common in it than they were.

SMILES	VACV E9 pol inh
c1ccc(-n2cc3c(c2)CCc2cn(-c4ccccc4)cc2CC3)cc1	101
COC(=O)CNS(=O)(=O)Nc1ccc(-c2nc3ccc(C)cc3s2)cc1	99
CC(C)N(Cc1nc(-c2ccccc2)no1)C(=O)C1CCCCC1	99
Cc1ccccc1Cn1cc(CCCC(=O)O)c2ccccc21	90
O=C1CSC(=S)N1/N=C/c1cccnc1	102
CC(C)(C)C(=O)Nc1ccc(O)c(-c2nc3ccccc3s2)c1	99
COCC(C)NCc1cccc(OC)c1 (stereo not given)	92
COC(=O)c1ccc(Nc2cc(C)nc3ccccc23)cc1	99
COc1ccc(N2CC(c3ccc(F)cc3)=CC2=O)cc1	101
CCOC(=O)c1oc2ccccc2c1NC(=O)c1ccccc1	92
CC1(C)NC(=O)N(CC(O)Cn2c3ccccc3c3ccccc32)C1=O (stereo not given)	100
CC(=O)Nc1nc(C2CC2)cc(-c2ccccc2)c1C#N	85*
Cc1ncsc1C(=O)OC(C#N)c1cccc(Oc2ccccc2)c1 (stereo not given)	100
CC[n+]1c(-c2ccccc2)c2cc(N)ccc2c2ccc(N)cc21	12*
COC(=O)c1c(NC(=O)c2ccc(OC)cc2)sc2c1CCN(C)C2	92
Cc1c(N=Cc2cc(Br)cc(Br)c2O)cccc1C(=O)O	45*
O=S(=O)(Oc1cccc(N2CCOCC2)c1)c1ccc(Cl)cc1	85
O=C(CSC1=NCCN1)NC(c1ccccc1)c1ccccc1	90
COc1ccc2cc1Oc1ccc(cc1)C[C@H]1c3cc(c(OC)cc3CCN1C)Oc1c(OC)c(OC)cc3c1[C@H](C2)N(C)CC3	84*
CCC(=O)N/C(N)=N\c1nc(C)c2ccccc2n1	99
Cc1cc(OCC(=O)NC(Cc2c[nH]c3ccccc23)C(=O)O)cc(C)c1Cl (stereo not given)	60*
COc1ccc(C2C(C(=O)NCc3ccccn3)c3ccccc3C(=O)N2C)cc1 (stereo not given)	97
Cc1cc(-c2nn(C)c(=O)c3ccccc23)cc(C)c1OCC(=O)NN	106
O=C(Nc1sc2c(c1C(=O)O)CCCC2)c1ccccc1	92
c1ccc(SCc2nnc3n2CCCCC3)cc1	95
SMILES	VACV E9 pol inh
Cc1cc(Nc2ccc(O)cc2)c2ccccc2n1	84
O=C1NC(=S)N/C1=C/c1cc2ccccc2nc1N1CCCCC1	100
COc1ccc(N=Cc2ccccc2F)cc1	52*
O=C1CSC(=NC(=O)c2ccc(Cl)c(Cl)c2)N1	109
OC1C2CN3CCN(C2)CC1(c1ccccc1)C3 (stereo not given)	98
N#CC1=C(SCc2ccccc2)SC(c2ccccc2O)NC1=O (stereo not given)	50*
O=C1CCN(c2ncc(C(F)(F)F)cc2Cl)CC1	96
COc1ccc(OC)c(C2NC(C(=O)O)C3C(=O)N(c4cccc(C(=O)O)c4)C(=O)C23)c1 (stereo not given)	101
CN1CCN(c2cc(-c3ccccc3)nc3ccccc23)CC1	79*
Cc1ccc(NC(=O)c2ccc(-n3nc(C(F)(F)F)c4c3-c3ccoc3CC4)cc2)cc1	100
CCc1ccc(Nc2c3c(nc4ccccc24)CCCC3)cc1	91
N#Cc1ccc(-n2cccc2)nc1	116
CCOC(=O)c1c(C)n(C)c2ccc(OCCN(C)C)cc12	65*
COc1ccc(C(=O)CSc2nnc(-c3ccco3)c(-c3ccco3)n2)cc1	68*
CCCN(CCC)C(=O)c1cccc(S(=O)(=O)N2CC(C)CC(C)C2)c1 (stereo not given)	103
CC[C@@]1(O)C[C@H](OC2CC(N(C)C)C(OC3CC(O)C(OC4CCC(=O)C(C)O4)C(C)O3)C(C)O2)c2c(cc3c(c2O)C(=O)c2c(O)cccc2C3=O)[C@H]1C(=O)OC (stereo not given in full)	38*
O=C(NCc1ccccc1)c1cc2c(s1)-c1ccccc1SC2	103
COc1ccc(CNC(=O)Cn2nc(-c3ccccc3)ccc2=O)cc1	80
CN(C(=O)c1cc(-c2ccc(Cl)c(Cl)c2)on1)c1ccccc1	98
Nc1ccc(C(=O)N2CCOCC2)cc1	101
O=C1NC(=O)C(Cc2ccc(C(=O)O)cc2)S1 (stereo not given)	120
CC(O)c1ccc(OCc2c(F)cccc2Cl)cc1 (stereo not given)	81
COc1ccc2c(c1OC)C(=O)OC2[C@H]1c2c(cc3c(c2OC)OCO3)CCN1C (stereo not given in full)	97
CC(C)CN(CC(C)C)S(=O)(=O)c1cccc2cccnc12	98
Oc1ccccc1C=Nc1ccc(-c2nc3ccccc3s2)cc1	100
SMILES	VACV E9 pol inh
O=C(O)c1ccc(CSCc2ccccc2)o1	92
CCC(C)C(=O)Nc1cccc(C(F)(F)F)c1 (stereo not given)	97
COc1ccc2nc(C)cc(SCC(=O)c3ccc(Cl)cc3)c2c1	98
COc1ccc2c(c1)-c1ccccc1S(=O)(=O)N2C	96
CCOC(=O)C1=C(O)/C(=C/c2cccs2)SC1=NC(=O)c1ccc(C)cc1	100
CC[n+]1c(C)csc1Nc1ccc(N2CC(C)OC(C)C2)cc1 (stereo not given)	99
Cc1cc2c(C(C)C)c(O)c(O)c(C=O)c2c(O)c1-c1c(C)cc2c(C(C)C)c(O)c(O)c(C=O)c2c1O	18*
COc1ccc(C2=Nc3ccccc3C2=O)cc1	107
